DT40 TDP1 CPT = DT40-hTDP1 cell growth loss with CPT. chicken DT40 Tdp1-/-;hTDP1 cells + 20 nM CPT, ATP luminescence, 48 h. Potency, µM (doses to about 46.2 µM), without a hit: at the top dose activity change, negative = growth inhibition, actives largely listed as inhibitors. 420,000 compounds, 12% hits. AID 686979; further: potency means the concentration at half of the fitted maximal effect; nearly all actives have a fitted effect of over 55% in size
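Chicken DT40 Tdp1-/- cells stably complemented with human TDP1 were seeded at 400 cells/well in medium containing 20 nM camptothecin, exposed to pin-transferred compounds, and grown at 37 °C for at least 48 hr. Viability was read as ATP luminescence.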
TDP1 block = blocks human tyrosyl-DNA phosphodiesterase 1; 350,000 compounds, 0.28% hits; Potency, µM (series often up to 130 µM), for inactives: at the top dose activity change, negative = inhibition, actives largely listed as inhibitors; recombinant TDP1, AlphaScreen DNA substrate cleavage; AID 485290; further: potency means the concentration at half of the fitted maximal effect; nearly all actives have a fitted effect of over 40% in size
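Compounds were preincubated with Tdp1 (1 nM final) for 15 min at room temperature before substrate (15 nM final) started a 5 min reaction; beads (10 ug/ml final) were then added for 10 min before AlphaScreen detection.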
DT40 TDP1 no CPT = qHTS for Inhibitors of human tyrosyl-DNA phosphodiesterase 1 (TDP1): qHTS in cells in absence of CPT; DT40 Tdp1-/- hTDP1 cells, no CPT, ATP luminescence, 48 h; Potency, µM (series often up to 46.2 µM), without a hit: top-dose activity change, negative = growth inhibition, actives largely listed as inhibitors; 420,000 compounds, 15% hits; AID 686978, 2013; further: potency means the concentration at half of the fitted maximal effect; nearly all actives have a fitted effect of over 55% in size
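Cells were dispensed at 400 per well, compounds added by pin tool, plates incubated ≥48 hr at 37 °C, then CellTiter-Glo added for 30 min at room temperature before luminescence reading. Line: DT40 Tdp1-/- complemented with hTDP1; camptothecin omitted.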
IL-1B inflam inh = inhibitors of inflammasome signaling (IL-1 beta secretion); THP-1 LPS/ATP IL-1B secretion, AlphaLISA, 16 h; active compounds read low; activity change, % at 57.5 µM; 360,000 compounds, 4.7% hits; in the data active means activity change below about -50%; inconclusive means mostly about -30% to -49%
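Secreted IL-1B measured by AlphaLISA bead assay after 16 h compound exposure of THP-1 cells; compounds (final up to 57.5 uM) added 1 h before LPS (250 ng/mL) and ATP (1.25 mM) stimulation; lower signal means less secretion.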
CtBP-E1A blk = blocks the CtBP interaction with E1A. AlphaScreen GST-E1A/His-CtBP binding, 1536-well; active compounds read low. activity change, % (test concentration not listed). 340,000 compounds, 0.49% hits; in the data active means activity change below about -65%; inconclusive means mostly about -30% to -63%
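In 5 uL wells, 23 nL compound meets equimolar GST-E1A and His-CtBP (5X stock 125 nM each) for 2 h, 37 °C. Beads (5X, 50 ug/mL) then 1 h, 37 °C, dark.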
Six1-Eya2 blk = blocks human Six1 binding to Eya2. Q15475+O00167. AlphaScreen GST-Six1/His-Eya2 binding, biochemical; active compounds read low. activity change, % (no concentration beside the values). 360,000 compounds, 0.56% hits. AID 651725; in the data active means activity change below about -65%; inconclusive means mostly about -30% to -63%
Target sequence (O00167 whole entry, looked up): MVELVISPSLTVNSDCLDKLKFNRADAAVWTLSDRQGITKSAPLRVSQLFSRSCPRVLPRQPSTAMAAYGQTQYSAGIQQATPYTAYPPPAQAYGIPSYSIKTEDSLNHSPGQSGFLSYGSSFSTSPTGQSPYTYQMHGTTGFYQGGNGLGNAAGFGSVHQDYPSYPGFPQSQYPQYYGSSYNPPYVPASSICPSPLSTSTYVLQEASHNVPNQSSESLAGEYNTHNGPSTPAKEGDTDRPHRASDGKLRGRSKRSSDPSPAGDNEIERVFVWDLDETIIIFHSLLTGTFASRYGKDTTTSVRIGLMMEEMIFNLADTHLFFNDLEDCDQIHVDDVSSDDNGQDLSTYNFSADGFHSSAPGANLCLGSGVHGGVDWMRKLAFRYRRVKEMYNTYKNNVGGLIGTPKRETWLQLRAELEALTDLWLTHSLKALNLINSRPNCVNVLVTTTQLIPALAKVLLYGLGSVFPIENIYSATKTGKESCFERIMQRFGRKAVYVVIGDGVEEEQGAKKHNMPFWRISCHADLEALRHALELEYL
Target sequence (Q15475 whole entry, looked up): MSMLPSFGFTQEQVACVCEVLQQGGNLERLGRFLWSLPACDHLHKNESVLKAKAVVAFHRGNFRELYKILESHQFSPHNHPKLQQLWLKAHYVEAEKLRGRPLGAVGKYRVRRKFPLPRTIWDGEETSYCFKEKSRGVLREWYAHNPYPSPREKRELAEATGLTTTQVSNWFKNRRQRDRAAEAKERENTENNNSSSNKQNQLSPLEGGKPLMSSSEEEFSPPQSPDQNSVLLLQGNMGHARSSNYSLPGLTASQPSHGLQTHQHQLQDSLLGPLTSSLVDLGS
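GST-Six1 + His-Eya2 (5X stock: 250/500 nM); Tris pH 8.0, 300 mM NaCl, 0.05% BSA, 0.02% Tween 20; GSH donor/Ni acceptor beads; 1 h 37 °C dark; AlphaScreen readout.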
The depositor's hits bear a star; [ ] = dose if it differs, or a comment. The list is not random: actives were taken first. Their share in the collection is about 18%. Unless noted, the call rests on the fitted dose curve; in most records, active means well fitted curve in the direction sought with a large enough effect; inconclusive means small, poorly fitted or top-dose-only effect, or another doubt; inactive means no such curve, though single readings can be large; an effect the other way counts as inactive or inconclusive. On the % scale 0 is the no-effect control and ±100 the full control effect.

CCOc1ccc(C2CC(=O)c3c([nH]c(C(=O)OC)c3C)C2)cc1OC (configuration not stated) was read as DT40 TDP1 CPT -1%, TDP1 block 2%, DT40 TDP1 no CPT -27%, IL-1B inflam inh 16, CtBP-E1A blk 8 and Six1-Eya2 blk 3.
For COc1ccc(S(=O)(=O)N=Nc2c(O)[nH]c3ccccc23)cc1 the results were DT40 TDP1 CPT -4%, TDP1 block 8%, DT40 TDP1 no CPT 2%, IL-1B inflam inh 18, CtBP-E1A blk 3 and Six1-Eya2 blk 0.
CN1OC[C@@H]2CN[C@H](c3ccc(-c4ccc(C#N)cc4)cc3)C[C@@H]21 was read as DT40 TDP1 CPT 18µM*, DT40 TDP1 no CPT 23µM*, IL-1B inflam inh 6, CtBP-E1A blk -7 and Six1-Eya2 blk 14.
`Cc1cccc(CN2C(=O)c3ccccc3S(=O)(=O)c3ccc(C(=O)NC4CCCCC4)cc32)c1` gave DT40 TDP1 CPT -24%, TDP1 block 0% and DT40 TDP1 no CPT -15%.
Screening O=C(/C=C/c1ccc2c(c1)OCCO2)c1ccccc1 returned DT40 TDP1 CPT inconclusive, DT40 TDP1 no CPT 16µM*, IL-1B inflam inh inconclusive and Six1-Eya2 blk 2.
For OCC[C@H]1C[C@H](O)[C@@H](O)[C@]2(CCCO2)O1 the results were DT40 TDP1 CPT -21%, DT40 TDP1 no CPT 10%, IL-1B inflam inh 6, CtBP-E1A blk 4 and Six1-Eya2 blk 11.
CN(Cc1ccccc1)c1ccc(-c2nc(-c3ccncc3)no2)cc1[N+](=O)[O-] was read as DT40 TDP1 CPT 21µM*, TDP1 block 0% and DT40 TDP1 no CPT 18µM*.
Screening COC(=O)C(C(=O)OC)c1ncccc1NS(=O)(=O)c1ccc(C)cc1 returned DT40 TDP1 CPT 8%, DT40 TDP1 no CPT -14%, IL-1B inflam inh 2, CtBP-E1A blk 0 and Six1-Eya2 blk -1.
Screening CC1CC=CC2C1C(=O)N(Cc1ccccc1)C2c1ccc2ccccc2c1-c1ccc(N(C)C)cc1 (configuration not stated) returned TDP1 block 4%.
Screening Cc1ccc(NC(=O)c2sc3ncn(CC(=O)N4CCN(c5ccccn5)CC4)c(=O)c3c2C)cc1Cl returned DT40 TDP1 CPT inconclusive, TDP1 block 4%, DT40 TDP1 no CPT 15µM*, IL-1B inflam inh 17 and Six1-Eya2 blk -23.
Screening CC(C)CC(NC(=O)NC(CCC(=O)O)C(=O)O)C(=O)O (configuration not stated) returned TDP1 block 0%.
For CC(=O)c1cccc(NC(=O)Cn2c(=O)oc3cc(S(=O)(=O)NC4CCCC4)ccc32)c1 the results were DT40 TDP1 CPT inconclusive, TDP1 block -7% and DT40 TDP1 no CPT inconclusive.
`COc1ccc2cc(C(=O)c3ccccc3)c(=O)oc2c1` gave DT40 TDP1 CPT -21%, TDP1 block 5%, DT40 TDP1 no CPT -9%, IL-1B inflam inh -8, CtBP-E1A blk -9 and Six1-Eya2 blk -10.
For CCc1ccc(-n2nc(C)c3c(C(=O)Nc4ccc(Cl)cc4)cc(C)nc32)cc1 the results were DT40 TDP1 CPT inconclusive, TDP1 block 0% and DT40 TDP1 no CPT 13µM*.
For O=C(CC1N=C2c3ccccc3N=C(SCc3cccc(Cl)c3)N2C1=O)NCCc1ccccc1 (configuration not stated) the results were DT40 TDP1 CPT inconclusive, TDP1 block 1% and DT40 TDP1 no CPT inconclusive.
COc1ccc2[nH]c3c(c2c1)CCN1C(=O)C(CC(=O)NCc2ccc(OC)c(OC)c2)C[C@H](C(=O)N2CCOCC2)[C@@]31C (some centres not stated) was read as DT40 TDP1 CPT 1%, TDP1 block 1%[56.1 µM], DT40 TDP1 no CPT -15%, IL-1B inflam inh -6, CtBP-E1A blk 2 and Six1-Eya2 blk 2.
Screening CNC(=O)C[C@H]1C(=O)N(c2ccccc2)C[C@@H]1Cc1ccccc1 returned DT40 TDP1 CPT -13%, DT40 TDP1 no CPT -4%, IL-1B inflam inh -6, CtBP-E1A blk 6 and Six1-Eya2 blk 0.
COc1cc(C[C@@H]2C(=O)OC[C@H]2Cc2ccc(OC)c(OC)c2)ccc1O was read as DT40 TDP1 CPT 2.3µM*, TDP1 block 0%, DT40 TDP1 no CPT 2.6µM*, IL-1B inflam inh 3, CtBP-E1A blk 5 and Six1-Eya2 blk 1.
For CC12CN3CCN(CC(C3)/C1=N\NC(=O)Nc1cccc(Cl)c1)C2 the results were DT40 TDP1 CPT -2%, TDP1 block 3%, DT40 TDP1 no CPT -3%, IL-1B inflam inh -15, CtBP-E1A blk 4 and Six1-Eya2 blk 6.
COc1cc(NS(=O)(=O)c2ccc(-c3cc(C)no3)cc2)cc(OC)c1 was read as DT40 TDP1 CPT 1.8µM*, TDP1 block 6% and DT40 TDP1 no CPT 2.1µM*.
Screening CCn1c(C)c2c(C)nnc(C)c2c1C returned DT40 TDP1 CPT -22%, TDP1 block 2%, DT40 TDP1 no CPT -20%, IL-1B inflam inh 11, CtBP-E1A blk -2 and Six1-Eya2 blk -5.
`COc1ccc(/C=N/NC(=O)c2ccoc2C)cc1COc1c(C)cccc1C` gave DT40 TDP1 CPT 12µM*, TDP1 block 8%, DT40 TDP1 no CPT 15µM*, IL-1B inflam inh 6, CtBP-E1A blk -3 and Six1-Eya2 blk -16.
Screening CC(=O)Oc1ccc(N(C(C)=O)S(=O)(=O)c2ccc(C)cc2C)c2ccccc12 returned DT40 TDP1 CPT 23µM*, DT40 TDP1 no CPT inconclusive, IL-1B inflam inh 88, CtBP-E1A blk 2 and Six1-Eya2 blk -12.
